# The source made the active and inactive calls. Rule for the calls: active = hit-call score of the fitted dose curve at least 0.9, where 1 is the maximum; inactive = score below 0.9.
# Read-out: 3-Hydroxy-3-Methylglutaryl-CoA Synthase 2 (HMGCS2), HMGCS2 (gene 3158)
# Assay: LTEA_HepaRG_HMGCS2: Life Technologies and Expression Analysis (LTEA) Assay for 3-Hydroxy-3-Methylglutaryl-CoA Synthase 2 (HMGCS2) using HepaRG (AID 2283504)
# Details: mRNA level, 48 h; actives raise or lower the signal
# Procedure: LTEA_HepaRG is a cell based, multiplexed-readout assay that uses HepaRG, a human liver cell line, with measurements taken at 48 hours after chemical dosing on a 96-well plate.LTEA_HepaRG_HMGCS2 is one of 102 assay component(s) measured in the LTEA HepaRG cell culture assay. It is a marker of Steatosis.Data from the assay component LTEA_HepaRG_HMGCS2 was analyzed into 1 endpoint. This assay endpoint, LTEA_HepaRG_HMGCS2, was analyzed with bidirectional fitting relative to DMSO as the negative control and baseline of activity. Using a type of inducible reporter, measures of mRNA induction for gain or loss-of-signal activity can be used to understand regulation of transcription factor activity. To generalize the intended target to other relatable targets, this assay endpoint is annotated to the lyase intended target family, where the subfamily is HMG-CoA synthase.
# A total of 1060 chemcials from the ToxCast library were tested in eight-point concentration-response experiments. Cell culture and cytotoxicity assays were conducted at Thermo Fisher Scientific's Custom Services facility (Madison, WI). A single lot of human HepaRG cells (Thermo Fisher Scientific, Frederick, MD) was used for the cell culture experiments. 96-well format collagen type I coated plates of human HepaRG cells were prepared using established methods. Briefly, cryopreserved HepaRG cells were thawed, plated at a density of approximately 100,000 cells/well in HepaRG Thaw, Plate, and General Purpose media (HPRG770, Thermo Fisher Scientific), and incubated for 48 hours. 0.5% DMSO was selected as vehicle control to balance the requisite need of DMSO in HepaRG cultures to maintain differentiation (for example, baseline metabolism, proportions of hepatocytes vs. cholangiocytes), while enabling further hepatic receptor pathway activation (for example, PXR and CAR) in response to chemical exposure. 48 hours after plating, the culture medium was replaced with HepaRG Serum-Free Incudtion Media. Cells were exposed to each test chemical in duplicate and maintained in CO2 incubators for another 48 hours. Chemical plates were thawed to room temperature and 200x concentrations of treatment groups were prepared. 8-point conentration-reponse curves were made with the highest exposure at 100 uM, followed by half-log dilutions, all in 0.5% DMSO. Each test plate contained variouse controls, induction positive controls (1mM phenobarbital), cytotoxicity positive controls ([…] aflatoxin B1), vehicle controls (0.5% DMSO), and total lysis controls (0.5% DMSO). Cell morphology images were taken using an Essen IncuCyte FLR automated microscope, with six 96-well plates imaged in about 24 minutes. Images were captured and exported and JPEG files. Spent culture media was transfered to black-well plates for the LDH assay, and remaining media was sorted at -80 C for later use. Cells were treated with RLT buffer and frozen until shipped for gene expression analysis. Total RNA was isolated from the cell suspension in 75 uL of Buffer RLT (Qiagen, Germantown, MD 20874) by Quintiles/Expression Analysis (Durham, NC) using a custom isolation procedure. Total RNA from each plate well was transferred to a preamplification plate. Fluidigm's 96.96 Dynamic ArrayTM (Fluidigm, Amsterdam, the Netherlands) technology was used for gene expression analyses by quantitative reverse transcription polymerase chain reaction (qRT-PCR, performed by Quintiles/Expression Analysis, Durham, NC)89. Standard TaqManTM Assays (Applied Biosystems/ThermoFisher Scientific, Foster City, CA) were used to assess the expression of 93 genes selected based on their selectivity and sensitivity to important hepatic receptors known to be modulated by environmental chemicals; importance in human hepatocyte functionality; and hepatotoxicity. […]
SMILES,AC50,outcome
Cc1cc(SC2=C(O)C[C@@](CCc3ccc(N)cc3)(C(C)C)OC2=O)c(C(C)(C)C)cc1CO,16.8 µM (active),
Cc1ccc(-c2cc(C(F)(F)F)nn2-c2ccc(S(N)(=O)=O)cc2)cc1,73.7 µM (active),
OCC(CO)n1cnc(-c2ccc(F)cc2)c1-c1ccnc(Oc2ccccc2)n1,,inactive
CCCCC(CC)COC(=O)CCCCCCCC(=O)OCC(CC)CCCC (stereo not given),,inactive
O=Cc1ccccc1C=O,,inactive
COC(=O)[C@H]1[C@H]2C[C@@H]3c4[nH]c5cc(OC)ccc5c4CCN3C[C@H]2C[C@@H](OC(=O)c2cc(OC)c(OC)c(OC)c2)[C@@H]1OC,57.8 µM (active),
C=CCCCCCCCCCCCC,,inactive
CC(=O)[C@@]1(O)CC[C@H]2[C@@H]3CCC4=CC(=O)CC[C@]4(C)[C@H]3CC[C@@]21C,,inactive
CCCCOC(=O)CCCCC(=O)OCCCC,,inactive
CC(C)(C)c1ccccc1,,inactive
COC(=O)CCCC(=O)OC,,inactive
CC(C)COC(=O)CCCCC(=O)OCC(C)C,,inactive
CC(=O)CC(c1ccccc1)c1c(O)c2ccccc2oc1=O (stereo not given),,inactive
S=c1[nH]c2ccccc2s1,,inactive
O=C1NC(=O)C(c2ccccc2)(c2ccccc2)N1,,inactive
CN(C)CCCN1c2ccccc2Sc2ccc(Cl)cc21,68.6 µM (active),
CCCC[C@H]1CN(CC2CCOCC2)C(=O)OC12CCN(C1(C)CCN(C(=O)c3c(C)ncnc3C)CC1)CC2,,inactive
CCCCCCC(C=O)=Cc1ccccc1,,inactive
Cc1cn([C@H]2C=C[C@@H](CO)O2)c(=O)[nH]c1=O,,inactive
NC=O,,inactive

SMILES,AC50,outcome
CC(C)c1cccc(C(C)C)c1,,inactive
Oc1ccc(O)cc1,,inactive
CCc1cc(C2=C(C(=O)O)N(c3ccccc3C(F)(F)F)S(=O)(=O)c3ccccc32)cc2c1OCO2,81.4 µM (active),
CCCCCCCCCCCCCCCCO,,inactive
O=C1O[C@H]([C@H](O)CO)C(O)=C1O,,inactive
CC(=O)OCC(COC(C)=O)OC(C)=O,,inactive
CC(C)NCC(O)c1ccc(O)c(O)c1 (stereo not given),0.173 µM (active),
CC(=O)S[C@H](C(=O)N[C@H]1Cc2ccccc2[C@H]2CCC[C@@H](C(=O)O)N2C1=O)C(C)C,,inactive
O=C(N[C@@H](c1ccccc1)[C@@H]1CCCCN1)c1cccc(C(F)(F)F)c1Cl,69.4 µM (active),
Cc1cc(Cc2ccc(N)c(C)c2)ccc1N,,inactive
O=C(NS(=O)(=O)/C=C/c1cccs1)c1ccc(F)cc1Br,71 µM (active),
CC(N)=O,,inactive
O=[Si]=O,,inactive
CC(=O)O,,inactive
CC1=C(C)S(=O)(=O)CCS1(=O)=O,,inactive
c1ccc2occc2c1,,inactive
N[C@@H](Cc1c[nH]c2ccccc12)C(=O)O,,inactive
CCCCc1nc2cccnc2n1Cc1ccc(-c2ccccc2-c2nnn[nH]2)cc1,,inactive
COc1ccc(C(=O)Nc2nc3ccccc3c(NCc3ccccc3)c2C#N)cc1,,inactive
NCCOCCOCCN,,inactive
